The values that follow come from PubChem BioAssay.

For some assays here: Measured potencies and affinities stand elsewhere. Activity calls are given as the source filed them.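 Rule for the calls, unless noted: active = thallium flux through the channel raised or lowered by more than 3 SD from vehicle-only wells, actives on both sides; inactive = the rest.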

A short description of experiment [1]: blockers of polyQ-driven CASP3 activation – cell-based (AID 1583). The following applies: polyglutamine-induced caspase-3 activation, cell assay; stronger effect = higher value;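 tested at 10 µM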.
Experiment [2] is described as follows: yeast 75Q aggregation reduction – 75Q-TubU reporter (AID 1593). The conditions noted are these: Yeast 75Q polyglutamine aggregation reporter.
Experiment [3] in a line: restoration of touch response, mutant HTT neurons – whole organism, C. elegans mechanosensory neurons, N-terminal huntingtin (AID 1599). The conditions noted are these: C. elegans polyQ-huntingtin mechanosensory neurons, stronger effect = higher value.
The nature of experiment [4]: blockers of cytochrome c efflux from mitochondria – biochemical, purified mitochondria (AID 1603).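 Note: mouse liver mitochondria challenged with calcium chloride; signal normalized to the plate average as 100%.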 The conditions noted are these: stronger effect = lower value.
Experiment [5] in a line: polyglutamine aggregate formation blockers (AID 1604). The conditions noted are these: polyglutamine-induced protein aggregation inhibition assay; stronger effect = higher value; tested at 2.5 µM.
Experiment [6] can be described thus: glutamate transport activators, MN-1 cells, MN-1 cell line (AID 1612).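 Note: tested at 1 µM final; 0% = mean of DMSO vehicle wells on each plate; positive means more glutamate uptake than control and negative means less.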 The following applies: MN-1 motor neuron cells, stronger effect = higher value.
Experiment [7] in a line: 75Q-TubH aggregate inhibition, S. cerevisiae, yeast (AID 1616). The conditions noted are these: S. cerevisiae 75Q-TubH polyglutamine aggregation suppression; stronger effect = higher value.
Experiment [8] relates to Hepatitis C virus NS3 helicase. In words: blockers of NS3h binding to DNA – biochemical, fluorescence polarization, NIH Clinical Collection, primary screen (AID 743270; call rule not given here). The following applies: NS3 helicase binding to Cy5-dT15 DNA, stronger effect = higher value, concentration not given here. Background: Fluorescence polarisation rises when a labelled molecule tumbles more slowly, as on binding a larger partner.

Experiment [9] addresses Single-stranded DNA-binding protein (Escherichia coli (strain K12)) (UniProt P0AGE0). In words: SSB-ssDNA binding inhibitors – biochemical, fluorescence polarization, NIH Clinical Collection, counter-screen for HCV NS3 helicase inhibitor project (AID 743271; in the data active = inhibition above about 28%). The conditions noted are these: E. coli SSB-DNA binding, stronger effect = higher value, concentration not given here.
Experiment [10] can be described thus: compounds distorting NS3 helicase fluorescence signal – biochemical, NIH Clinical Collection, artefact control for HCV NS3 helicase inhibitor project (AID 743272; call rule not given here;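 note: HCV NS3 helicase with a Cy5 labelled single stranded DNA probe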). The conditions noted are these: fluorescence interference counterscreen, HCV NS3 helicase assay; stronger effect = lower value. For orientation: Counterscreens check selectivity or assay interference.
Another experiment deals with F380Y. Briefly: BK channel mutant inhibitors and activators – cell-based, U2OS BacMam, thallium flux, beta subunits, selectivity assay, profiling panel (AID 1259406).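 Note: initial slope of Thallos dye fluorescence rise after thallium is added; log ratio against the mean of 0.3% DMSO vehicle wells on the same plate.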 The conditions noted are these: U2OS BacMam BK variants, at 30 µM.
In a further experiment the test system is F380Y/beta2Delta. The experiment is described as above. The conditions noted are these: U2OS BacMam BK variants, at 30 µM.
The target in experiment [11] is Calcium-activated potassium channel subunit alpha-1 (Homo sapiens) + Leucine-rich repeat-containing protein 26 (Homo sapiens) (UniProt Q12791+Q2I0M4). The description is as above. The following applies: U2OS BacMam BK variants, F380Y/Slo1WT/gamma1, at 30 µM.
Another experiment deals with R275C. Described as above. The following applies: U2OS BacMam BK variants, at 30 µM.
For the next experiment, the system named is R275C/beta1. Described as above. The following applies: U2OS BacMam BK variants, at 30 µM.
The next experiment has as its system R275C/beta2Delta. Described as above. The conditions noted are these: U2OS BacMam BK variants, at 30 µM.
The nature of experiment [12]: compounds altering circadian rhythm period length – cell-based, LOPAC library, luminescence reporter (AID 2774; call rule not given here;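 note: values are relative to mean of DMSO wells on each plate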). The following applies: circadian reporter cells, at 7 µM, actives lie on both sides.
For experiment [13], the system named is Hepatitis C virus NS3 helicase. Briefly: blockers of NS3h binding to ssDNA – biochemical, fluorescence polarization, LOPAC1280 library, primary screen (AID 687035; in the data active = inhibition above about 37%). The following applies: Purified HCV NS3 helicase, Cy5-dT15 ssDNA binding fluorescence polarization; stronger effect = higher value; concentration not given here.
Experiment [14] is described as follows: compounds altering Cy5-DNA-NS3h complex signal – biochemical, LOPAC1280, artefact control for HCV NS3 helicase inhibitor project (AID 687037; call rule not given here). The following applies: Cy5-DNA-NS3h complex fluorescence interference counterscreen.
A short description of experiment [15]: blockers of cellular phospholipid synthesis – cell-based, LOPAC library, screen 4, primary screen (AID 1347384; call rule not given here). The conditions noted are these: animal cells, phospholipid biosynthesis inhibition screen; at 10 µM.

Sequence of Calcium-activated potassium channel subunit alpha-1 (Homo sapiens) + Leucine-rich repeat-containing protein 26 (Homo sapiens) (Q2I0M4 whole entry, looked up, one chain of several): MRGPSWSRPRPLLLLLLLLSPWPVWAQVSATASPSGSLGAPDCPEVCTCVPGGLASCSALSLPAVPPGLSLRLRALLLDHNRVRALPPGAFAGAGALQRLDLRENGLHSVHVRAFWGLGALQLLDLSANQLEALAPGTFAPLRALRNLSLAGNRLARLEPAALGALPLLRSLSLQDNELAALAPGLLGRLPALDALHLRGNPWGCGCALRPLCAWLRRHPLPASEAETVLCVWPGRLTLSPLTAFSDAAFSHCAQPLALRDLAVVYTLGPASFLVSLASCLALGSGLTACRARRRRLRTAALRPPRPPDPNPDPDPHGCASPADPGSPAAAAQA

In general, inhibition refers to the relative decrease from the control value, in per cent. Turning to `COc1c2occc2cc2ccc(=O)oc12`, the inhibition was 18.6% in experiment [1], -3.18% (inactive) in [8] and -5.05% (inactive) in experiment [9]. The compound also showed a score in experiment [2] of 0.85. This compound gave a rescue above control in [3] of 6.17. Besides, in [4], the cytochrome c release ratio worked out at 2.13. In experiment [5], this compound displayed an inhibition of aggregation of 72.4%. Moreover, in [6], the glutamate uptake change was -3.48%. In [7], this compound displayed an aggregation suppression score of 0.937. The fluorescence ratio in [10] is 1.02 (inactive). For the same compound, the log fold change Tl+ flux with F380Y is -0.0152 (inactive); with F380Y/beta2Delta, -0.0131 (inactive); in experiment [11], 0.011 (inactive); in the experiment on R275C it was 0.0168 (inactive); in the experiment with R275C/beta1, -0.00904 (inactive); in the experiment on R275C/beta2Delta, 0.0233 (inactive).
`CC(C(=O)O)c1cccc(C(=O)c2ccccc2)c1` (configuration not stated): the inhibition in [1] was -50.9%; in experiment [13], -5% (inactive); in [8] it was -1.36% (inactive); in experiment [9] it was 1.05% (inactive). The score in experiment [2] is 1.03. Moreover, in experiment [3], the rescue above control worked out at 17.1. Moreover, in experiment [4], the cytochrome c release ratio is 1.12. Moreover, the inhibition of aggregation in [5] turned out to be 74.7%. Further, in experiment [6], the glutamate uptake change is -7.92%. The same compound gave an aggregation suppression score in experiment [7] of 0.564. Further, in experiment [12], the period change is -0.125 h (inactive). The fluorescence ratio (interference) in [14] is 1 (inactive). Also, the fluorescence ratio in [10] was 0.96 (inactive). Besides, the call in experiment [15] was inactive. The log fold change Tl+ flux in the experiment with F380Y is 0.0438 (inactive); with F380Y/beta2Delta it was 0.023 (inactive); in experiment [11], 0.0363 (inactive); in the experiment on R275C it was -0.00546 (inactive); in the experiment with R275C/beta1 it was -0.000822 (inactive); in the experiment on R275C/beta2Delta it was -0.0306 (inactive).
For `CC(C)OC(=O)C(C)(C)Oc1ccc(C(=O)c2ccc(Cl)cc2)cc1`, the inhibition in [1] was -9.13%. Besides, the score in [2] was -2.53. Moreover, in experiment [3], the rescue above control was 27.1. Besides, in experiment [4], the cytochrome c release ratio was determined as 1.27. Further, in experiment [5], the inhibition of aggregation was determined as 59%. For the same compound, the glutamate uptake change in experiment [6] was -24.1%. Besides, the aggregation suppression score in [7] amounted to 0.0671. In addition, in [12], the period change was 0.08 h (inactive). In [14], the fluorescence ratio (interference) is 1.1 (inactive). In addition, the result in [15] was inactive. Also, the log fold change Tl+ flux is -0.0417 (inactive) with F380Y; -0.0352 (inactive) in the experiment on F380Y/beta2Delta; -0.00437 (inactive) in experiment [11]; -0.0206 (inactive) with R275C; -0.021 (inactive) in the experiment on R275C/beta1; 0.00724 (inactive) in the experiment with R275C/beta2Delta.
Regarding `CN(C)C(=O)C(CCN1CCC(O)(c2ccc(Cl)cc2)CC1)(c1ccccc1)c1ccccc1`, the inhibition in [1] was 18.5%; in experiment [13], -4% (inactive); in experiment [8] it was -6.82% (inactive); in experiment [9], -5.05% (inactive). Also, the score in [2] stood at 1.94. Further, the rescue above control in experiment [3] amounted to 1.56. In addition, the cytochrome c release ratio in experiment [4] was determined as 0.99. Moreover, in experiment [5], the inhibition of aggregation was determined as 7.94%. In [6], the glutamate uptake change is 44.5%. In experiment [7], this compound showed an aggregation suppression score of 1.13. For the same compound, the period change in experiment [12] is -0.235 h (inactive). In addition, in experiment [14], the fluorescence ratio (interference) was 1 (inactive). Also, in experiment [10], the fluorescence ratio was 1.01 (inactive). Also, the compound was called inactive in [15]. The log fold change Tl+ flux in the experiment on F380Y is 0.113 (active); in the experiment on F380Y/beta2Delta, 0.103 (active); in experiment [11], -0.0267 (inactive); in the experiment on R275C, -0.645 (active); with R275C/beta1 it was 0.0279 (inactive); in the experiment with R275C/beta2Delta, -0.504 (active).
As for `N=c1nc(N2CCCCC2)cc(N)n1O`, the inhibition in [1] was 20.6%; in experiment [13] it was -4% (inactive); in experiment [8], -9.55% (inactive); in [9] it was -5.05% (inactive). In addition, the score in [2] was found to be 1.58. The same compound had a rescue above control in experiment [3] of 3.83. In experiment [4], the cytochrome c release ratio came out at 1.17. Further, the inhibition of aggregation in [5] came to 22.5%. For the same compound, the glutamate uptake change in experiment [6] is 7.03%. In experiment [7], the aggregation suppression score amounted to 1.83. Besides, in experiment [12], the period change was -0.045 h (inactive). For the same compound, in experiment [14], the fluorescence ratio (interference) was 1 (inactive). Also, the fluorescence ratio in experiment [10] was 1.03 (inactive). In [15], the result was inactive. For the same compound, the log fold change Tl+ flux is -0.0693 (inactive) in the experiment on F380Y; -0.0535 (inactive) in the experiment with F380Y/beta2Delta; 0.00253 (inactive) in experiment [11]; -0.0452 (inactive) with R275C; -0.0046 (inactive) with R275C/beta1; -0.0232 (inactive) in the experiment on R275C/beta2Delta.
